This note sets out measurements from PubChem BioAssay AID430 (Sanford-Burnham Center for Chemical Genomics, 2006).

The whole screen tested about 63,000 compounds, of which about 1,100 (1.7%) were called active. The sample as a whole holds a higher share of actives than the screen did. Measured potencies and affinities stand elsewhere. A number with no mark means an inactive call. Cut-off read from the data, not from the text of the source: active = cytotoxicity above about 50%; inactive = the rest.

This assay in a line: HPDE-C7 pancreatic duct cell viability loss – fluorescence, HTS (AID 430).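 Note: cells exposed to compound for 48 hours before viability readout; 0% = vehicle and 100% = reference cytotoxic drug.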 As to conditions: HPDE-C7 pancreatic duct cells viability, at 10 µM, stronger effect = higher value.
Turning to `Cc1c(C(=O)Nc2ccc(F)cc2)oc2ccc(S(=O)(=O)N3CCC4(CC3)OCCO4)cc12`, the cytotoxicity was 11.5%.

In the case of `COC(=O)c1ccc(OCC(=O)Nc2nn(-c3ccccc3)nc2C(N)=O)cc1`, the cytotoxicity is 51.8% (active).

Regarding `CCOC(=O)CCC(=O)Nc1ccc(S(=O)(=O)N2CCCC2)cc1`, the cytotoxicity is -1.2%.

`CCOC(=O)c1cccc(NC(=O)c2cnc3ccccc3n2)c1`: the cytotoxicity is 0.8%.

Turning to `CCOP(=O)(c1ccc(N(C)C)cc1)C(O)c1cc(OC)c(OC)c(OC)c1` (centres undefined), the cytotoxicity is 5.9%.

Turning to `COCCNC(=O)c1ccccc1NC(=O)c1ccc(OC)c(OC)c1`, the cytotoxicity is -2.2%.

In the case of `Oc1ccc2oc3c(c2c1/C=N/n1cnnc1)CCCC3`, the cytotoxicity is -15.1%.

Consider `N#Cc1c(NC(=O)c2cc(C3CC3)on2)sc2c1CCC2`, for which the cytotoxicity was 65.1% (active).

As for `COc1ccc(S(=O)(=O)Nc2cc(C)ccc2OC)cc1C`, the cytotoxicity is 1.8%.

`CN(Cc1cccs1)C(=O)COc1ccc(-c2nnco2)cc1`: the cytotoxicity is -5.5%.

`O=C(CSCc1nc2ccccc2[nH]1)N1CCN(c2cccc(Cl)c2)CC1`: the cytotoxicity was 7.4%.

With `Nc1ccccc1OCCOCCOCCOc1ccccc1N`, the cytotoxicity was 5.3%.

As to `c1ccc(OCc2nn3c(Cn4nnc5ccccc54)nnc3s2)cc1`, the cytotoxicity was -15.5%.

Turning to `Cc1cc(C(=O)N2CCN(c3ncccn3)CC2)c(C)o1`, the cytotoxicity was 2.2%.

Take `O=C(CN1CCN(c2ccccc2)CC1)Nc1cccc(C(F)(F)F)c1`: the cytotoxicity was -4.7%.

As for `Cc1cccc(Nc2nc(NCc3ccco3)nc(N3CCOCC3)n2)c1`, the cytotoxicity is 53% (active).

Regarding `CC(=O)N1c2c(cc(Br)cc2S(=O)(=O)NCC2COc3ccccc3O2)CC1C` (centres undefined), the cytotoxicity was 13.1%.

On to `COc1cccc2cc(C(=O)N3CCC(C)CC3)c(=O)oc12`, for which the cytotoxicity was 36.9%.

Turning to `CC(C)n1c(C(=O)OCC(=O)NCc2ccc3c(c2)OCO3)cc2sccc21`, the cytotoxicity is 45%.

For the compound `CC(=O)C1=C(C)NC(SCC(=O)c2ccc(Cl)c(Cl)c2)=C(C#N)C1c1ccco1` (centres undefined), the cytotoxicity was 75.6% (active).

Turning to `O=S1(=O)N=C(Nc2nc3c(s2)CCCC3)c2ccccc21`, the cytotoxicity was -10%.

`O=C(Nc1ccc(-c2noc(CCc3ccccc3)n2)cc1)c1cccnc1`: the cytotoxicity was 58.7% (active).

Turning to `CCOc1ccc2[nH]c(=O)c(CN(Cc3cccs3)Cc3nnnn3C(C)(C)C)cc2c1`, the cytotoxicity is 31.8%.

On to `COc1ccc(N2CC(O)=C(c3nc4ccccc4s3)C2=N)c(OC)c1`, for which the cytotoxicity is 20.6%.

Consider `O=C(NCC1(N2CCOCC2)CCCCC1)c1ccc(Cl)c(S(=O)(=O)NCc2ccco2)c1`, for which the cytotoxicity was -1.6%.

Consider `CCOC(=O)CC(=O)CSC1=C(C#N)C(c2ccccc2OC)CC(=O)N1` (centres undefined), for which the cytotoxicity is 43.6%.

Regarding `CSCc1nnc(NC(=O)c2ccc(S(=O)(=O)N(CC(C)C)CC(C)C)cc2)o1`, the cytotoxicity was 62.4% (active).

As for `N=c1c2c(-c3ccccc3)c(-c3ccccc3)n(Cc3ccco3)c2ncn1CCN1CCOCC1`, the cytotoxicity was 29.6%.

Consider `COc1ccc(-c2nnc(-c3cccs3)o2)cc1OC`, for which the cytotoxicity was -10.3%.

`CCOC(=O)c1c(C)oc2ccc(NS(=O)(=O)c3ccc4c5c(cccc35)C(=O)N4)cc12`: the cytotoxicity is 64.4% (active).

Consider `c1ccc2[nH]c(CSc3nnc(-c4ccncc4)o3)nc2c1`, for which the cytotoxicity is 3.2%.

`N=c1c2c(n(Cc3ccc(Cl)cc3)c3c1CCC3)CCC2`: the cytotoxicity is 34%.

Turning to `COc1ccc2nc(SCC(N)=O)[nH]c2c1`, the cytotoxicity was -19.2%.

Turning to `Nc1c(S(=O)(=O)c2cccs2)c2nc3ccccc3nc2n1/N=C/c1cccc(O)c1`, the cytotoxicity was 64.6% (active).

As to `O=C(CC(O)(c1ccccc1)C(F)(F)C(F)F)c1cccs1` (centres undefined), the cytotoxicity is 2.3%.

For `Cc1nc2ccccc2c(=O)n1/N=C/c1ccc(O)cc1`, the cytotoxicity was 33.8%.

Turning to `CC1(C)Cc2c(C#N)c(N3CCN(C(=O)c4ccco4)CC3)nc(-c3ccco3)c2CS1`, the cytotoxicity was 51.7% (active).

Take `Cc1ccc2[nH]c3c(N4CCOCC4)ncnc3c2c1`: the cytotoxicity is 5.1%.

Consider `Cc1cccc(NC2=NC3(CCCCC3)N=C(N)N2)c1C`, for which the cytotoxicity is -3.7%.

For `Cc1cc(C)c2nc(N)sc2c1`, the cytotoxicity is 3.8%.

In the case of `Cc1cccc(C)c1NC(=O)c1cc(S(=O)(=O)N2CCOCC2)ccc1F`, the cytotoxicity was -47.4%.

For the compound `COc1ccc(OC)c(NS(=O)(=O)c2ccc(SC)cc2)c1`, the cytotoxicity was 36.3%.

As to `CCC(C)NC(=O)C1c2cc(OC)c(OC)cc2C(=O)N(C)C1c1ccc(OC)cc1` (centres undefined), the cytotoxicity was -7.8%.

For `O=C(O)CN1CCN(Cc2ccc(F)cc2Cl)C1=O`, the cytotoxicity is -10.1%.

In the case of `O=C(c1ccco1)N1CCN(C(c2ccccc2)c2nnnn2Cc2cccs2)CC1` (centres undefined), the cytotoxicity is 7.3%.

As for `Cc1onc(-c2ccccc2Cl)c1C(=O)NCc1nc(-c2ccccc2)no1`, the cytotoxicity was -4.2%.

With `COc1ccc(-c2nc3ccccc3c(=O)n2CCCn2ccnc2)cc1`, the cytotoxicity is -0.2%.

In the case of `COCc1nc(-c2cc(OC)c(OC)c(OC)c2)no1`, the cytotoxicity is -19%.

In the case of `CCOC(=O)C1CCCN(C(=O)CCC(=O)Nc2ccc3nc(N4CCOCC4)cc(C)c3c2)C1` (centres undefined), the cytotoxicity is 9.9%.

For `Cn1c(=O)c2cc(S(=O)(=O)N3CCN(c4cccc(C(F)(F)F)c4)CC3)ccc2n(C)c1=O`, the cytotoxicity is -2.2%.

As for `Cc1ccccc1-c1nc(CS(=O)CC(=O)NCCCN(C)c2ccccc2)c(C)o1` (centres undefined), the cytotoxicity is 10.9%.

For `CCOC(=O)CC12CN3CN(C1)CC(CC(=O)OCC)(C3)C2=O`, the cytotoxicity is -0.6%.

Take `COc1cc2c(=O)n(Cc3ccccc3)c(=O)n(CC(=O)NCc3ccco3)c2cc1OC`: the cytotoxicity is 3.1%.

For the compound `CCOC(=O)C1=C(N)n2c(s/c(=C\c3cccnc3)c2=O)=C(C(=O)OCC)C1c1cccnc1` (centres undefined), the cytotoxicity was -31.3%.

Consider `CC1(C)Oc2ccc3ccc(=O)oc3c2-c2cnoc21`, for which the cytotoxicity is -3.6%.

In the case of `CN(C)c1ccc(-c2nn3c(-c4ccc(Cl)cc4)nnc3s2)cc1`, the cytotoxicity was -15.9%.

For the compound `COc1ccccc1NC(=O)N(Cc1ccco1)Cc1cc2ccc(C)c(C)c2[nH]c1=O`, the cytotoxicity is 72.8% (active).

On to `CCC(NC(=O)Nc1nccs1)(C(F)(F)F)C(F)(F)F`, for which the cytotoxicity is -7%.

For the compound `CCOC(=O)C1=C(C)NC(C)=C(C(=O)OCC)C1c1ccc(OC)cc1`, the cytotoxicity was 11.1%.

Take `COc1ccc(S(=O)(=O)n2nc(OC(=O)c3ccc(C)cc3)cc2N)cc1`: the cytotoxicity is -9.2%.

`CCCc1cc(C(=O)Cc2ccc(F)cc2)c(O)cc1O`: the cytotoxicity is 78.8% (active).

Regarding `Cc1c(/C=N/n2cnnc2)c2ccccc2n1CCOc1ccc(Cl)cc1`, the cytotoxicity is 15.9%.

For `O=C(Nc1ccc2c(c1)OCO2)c1cc2n(n1)C(C(F)(F)F)CC(c1ccccc1)N2` (centres undefined), the cytotoxicity is 64.2% (active).

In the case of `O=C(Nc1nnc(C2CC2)o1)c1ccc(S(=O)(=O)N2CCCc3ccccc32)cc1`, the cytotoxicity was 73.6% (active).

As to `CCS(=O)(=O)CCSc1nc2ccccc2o1`, the cytotoxicity is -9.3%.

In the case of `COc1ccc(N(CC(=O)N2CCc3ccccc3C2)S(=O)(=O)c2c(C)[nH]c(=O)[nH]c2=O)cc1`, the cytotoxicity was -21.6%.

Take `CS(=O)(=O)N1CCC(C(=O)NCc2ccc(F)cc2Cl)CC1`: the cytotoxicity is -2.6%.

Regarding `CCOC(=O)N1CCN(C(=O)c2ccc3c(c2)sc2nc(-c4ccc(OC)cc4)cn23)CC1`, the cytotoxicity was 12.1%.

Consider `Cc1c(C(=O)OC2CCCCC2)[nH]c2c1C(=O)CC(C)(C)C2`, for which the cytotoxicity is -3.5%.

Regarding `Cc1cc(=O)[nH]c(-n2nc(C)cc2C)n1`, the cytotoxicity is -1.2%.

As for `COc1cc2c(=O)n(Cc3ccccc3)c(=O)n(CC(=O)C(C)(C)C)c2cc1OC`, the cytotoxicity was -17.8%.

Consider `Cc1nc(Sc2nnnn2-c2ccccc2)c(C#N)c(C)c1C`, for which the cytotoxicity was -11.7%.

Turning to `COc1cccc(C(=O)Nc2cccc(-c3nnc(-c4ccccc4)o3)c2)c1`, the cytotoxicity was 3.9%.

Take `O=C(Nc1ccc2c(c1)oc1ccccc12)c1ccc(Br)o1`: the cytotoxicity is 3.1%.

With `Cc1ccc2[nH]c3c(N4CCCCCC4)ncnc3c2c1`, the cytotoxicity is 23.7%.

For `CN1CCN(CCCNC(=O)c2cc3c(-c4ccc(Cl)cc4)nn(C)c3s2)CC1`, the cytotoxicity is 13.3%.

For `O=C1[C@H]2[C@@H](C(=O)N1c1cc(Cl)cc(Cl)c1)[C@]1(C(=O)Nc3ccccc31)N1CCC[C@@H]21`, the cytotoxicity is -1.8%.

For `COC(=O)c1c(NC(=O)c2ccoc2C)sc2c1CCC2`, the cytotoxicity was -21%.

In the case of `CC(C)(O)c1cc(=O)sc2nc3ccccc3n12`, the cytotoxicity was -13.4%.

As to `COc1ccccc1-n1c(=O)oc2ccc(Cl)cc2c1=O`, the cytotoxicity is 59.7% (active).

With `CCSc1cc(C2C(C#N)=C(N)OC(C)=C2C(=O)OC)c(C)o1` (centres undefined), the cytotoxicity is 3.5%.

As for `COc1ccc(CNc2nc3c(c(=O)[nH]c(=O)n3C)n2Cc2ccccc2C)cc1`, the cytotoxicity is -5.5%.

Regarding `O=S(=O)(c1ccc(Cl)cc1)N1CCSC1c1ccco1` (centres undefined), the cytotoxicity was 8.1%.

As for `Oc1c(CN2CCc3ccccc3C2)cc(Cl)c2cccnc12`, the cytotoxicity was 7.8%.

In the case of `COc1cccc(C2(O)CCN(C(=O)C3CCC3)CC2)c1`, the cytotoxicity was -6.9%.

Take `O=C(c1cccc2ccccc12)N1CCN(CC2CC=CCC2)CC1` (centres undefined): the cytotoxicity is -22%.

`CSc1nc(-c2ccco2)cc(-c2ccccc2)c1C#N`: the cytotoxicity was -2.3%.

On to `COc1ccc(-c2noc(COc3ccc(C)c(C)c3)n2)cc1OC`, for which the cytotoxicity is 3.4%.

Turning to `Cc1ccc(-c2csc3nnc(SCC(=O)Nc4nsc(-c5ccccc5)n4)n23)cc1`, the cytotoxicity was -4.6%.

Consider `Cc1ccc(-c2nnc(N3CCN(S(C)(=O)=O)CC3)c3ccccc23)cc1`, for which the cytotoxicity was -1.3%.

Turning to `COc1cc(C2=NOC(C(=O)NCc3ccc(F)cc3)C2)cc(OC)c1OC` (centres undefined), the cytotoxicity was 63.4% (active).

As to `CCCSc1nnc(NC(=O)Nc2ccccc2)s1`, the cytotoxicity was 6.3%.

As to `CCOC(=O)N1CCN(C(=O)CSc2nnc(COc3ccc(Cl)cc3)o2)CC1`, the cytotoxicity is -20.5%.

`c1ccc2c(c1)CCN(c1ncnc3nc[nH]c13)C2`: the cytotoxicity is -4.2%.
